These results are taken from PubChem BioAssay (Tox21).

A number with no mark means an inactive call. Results filed as inconclusive are left out. The source made the active and inactive calls. Unless noted, the call rests on the fitted dose curve.

Assay [1] in a line: Nuclear factor erythroid 2-related factor 2/antioxidant responsive element (Nrf2/ARE) small molecule agonists: qHTS cell viability counter screen in human keratinocytes (AID 1919968; active means well fitted curve in the direction sought with a large enough effect in the repeat runs; an effect the other way counts as inactive or inconclusive; further: nearly all actives have a fitted effect of over 55% in size; further: potency means the concentration at half of the fitted maximal effect). In outline: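 Cells of the KeratinoSens line were plated at 1,500 per well and left for 5 h before compound transfer from DMSO stocks. After a 23 h incubation (37 C, 5% CO2), CellTiter-Fluor was added. Signal was taken as fluorescence intensity 1 h later.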

In assay [2] the target is Gonadotropin-releasing hormone receptor (Homo sapiens) (UniProt P30968). The assay can be described thus: Human gonadotropin-releasing hormone receptor (GnRHR) small molecule agonists, calcium flux assay in GnRHR-HEK293 cells (AID 1920063). Further: nearly all actives have a fitted effect of over 35% in size. The procedure, abridged:
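Compounds dissolved in DMSO are pin-transferred onto dye-loaded GnRHR-HEK293 cells, which were seeded 18 h before at 37 C/5% CO2. Calcium signal is read as fluorescence intensity at 1 s intervals for 3 min.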

The target of assay [3] is KiSS-1 receptor (Homo sapiens) (UniProt Q969F8). Kind of assay: Human kisspeptin (KISS1R) small molecule agonists, calcium flux assay in KISS1R-HEK293 cells (AID 1920064; active means well fitted curve in the direction sought with a large enough effect in the repeat runs; an effect the other way counts as inactive or inconclusive). In outline: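 Cell line: HEK293, stable human KISS1R. Dye loading 1 h at 37 C after 18 h culture. Read: kinetic fluorescence, 480/540 nm, 3 min at 1 s intervals.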
Assay [4] in a line: G protein-coupled receptor (GPCR) small molecule agonists, calcium flux assay: HEK293 wild type cell line counter screen (AID 1920065). In outline: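 Tox21 10K compounds, 15 concentrations each in triplicate, pin-transferred in DMSO onto dye-loaded cells; kinetic read at 480/540 nm for 3 min, 1 s intervals.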
The nature of assay [5]: p53 small molecule agonists, cell-based qHTS assay with human liver microsomes (AID 1963577).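 Further: p53 response element beta-lactamase reporter cells with liver microsomes plus NADPH.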 In outline: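 Metabolically competent format: test substances, human liver microsomes and NADPH (both 0.5 mg/mL final) incubated with p53RE-bla cells 16 h at 37 C. Beta-lactamase reporter signal then quantified by fluorescence.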
The nature of assay [6]: p53 small molecule agonists, cell-based qHTS assay with rat liver microsomes (AID 1963578). The procedure, abridged:
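Each plate received p53RE-bla cells, then compound, then rat liver microsomes and NADPH (both 0.5 mg/mL final). Plates were held 16 h at 37 C, and beta-lactamase activity was detected with LiveBLAzer over 2 h.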

The nature of assay [7]: p53 small molecule agonists, cell-based qHTS assay with human liver microsomes: qHTS cell viability counter screen (AID 1963579). Further: nearly all actives have a fitted effect of over 45% in size. Further: potency means the concentration at half of the fitted maximal effect. The procedure, abridged: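 Tox21 library compounds, delivered from DMSO stocks, were tested on p53RE-bla cells together with 0.5 mg/mL human liver microsomes and 0.5 mg/mL NADPH (final) over 16 h at 37 C; CellTiter-Glo luminescence served as the cytotoxicity measure.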

Assay [8] can be described thus: p53 small molecule agonists, cell-based qHTS assay with rat liver microsomes: qHTS cell viability counter screen (AID 1963580). Further: nearly all actives have a fitted effect of over 45% in size. Further: potency means the concentration at half of the fitted maximal effect. The procedure, abridged: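 Cytotoxicity counter screen: intracellular ATP measured by CellTiter-Glo luminescence in the same wells as the beta-lactamase reporter read, on HCT-116 p53RE-bla cells exposed 16 h at 37 C to compounds with rat liver microsomes and NADPH, each 0.5 mg/mL final.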

A short description of assay [9]: p53 small molecule agonists, cell-based qHTS assay: qHTS cell viability counter screen (AID 1963581). Further: nearly all actives have a fitted effect of over 45% in size. Further: potency means the concentration at half of the fitted maximal effect. The procedure, abridged: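 ATP content measured by luminescence in HCT-116 p53RE-bla cells treated 16 h at 37 C, same wells as the reporter screen.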
Assay [10] in a line: p53 small molecule agonists, cell-based qHTS assay (AID 1963582; active means well fitted activation curve with a large enough effect in the signal ratio in the repeat runs, not every such curve was filed as active; the % refers to the signal ratio). The procedure, abridged:
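16 h compound exposure (37 C) of p53 response element–bla cells, preceded by 5 h recovery at 37 C/5% CO2; read-out via LiveBLAzer B/G FRET substrate, 2 h RT, fluorescence intensity.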

Assay [11] deals with 5-hydroxytryptamine receptor 2A (Homo sapiens) (UniProt P28223). The assay can be described thus: 5-hydroxytryptamine receptor 2A (HTR2A) small molecule antagonists, cell-based qHTS assay (AID 1963586). Further: nearly all actives have a fitted effect of over 45% in size. In outline: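 CHO cells stably expressing human HTR2A were plated for 18 h at 37 C, then loaded with calcium dye for 1 h. Compounds were preincubated 5 min at room temperature before DOI (4 nM solution) was added. Kinetic fluorescence was read for 3 min.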

Assay [12] has the same target. The assay can be described thus: 5-hydroxytryptamine receptor 2A (HTR2A) small molecule agonists, cell-based qHTS assay (AID 1963587). Further: nearly all actives have a fitted effect of over 30% in size. Further: potency means the concentration at half of the fitted maximal effect. In outline:
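CHO cells stably expressing human HTR2A, plated 18 h, loaded with calcium dye 1 h at 37 C. Agonist mode: compounds added and intracellular calcium fluorescence recorded kinetically for 2 min at 1 sec intervals.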

In assay [13] the target is Muscarinic acetylcholine receptor M1 (Homo sapiens) (UniProt P11229). The assay can be described thus: Cholinergic receptor muscarinic 1 (CHRM1) small molecule antagonists, cell-based qHTS assay (AID 1963588). Further: nearly all actives have a fitted effect of over 40% in size. Further: potency means the concentration at half of the fitted maximal effect. The procedure, abridged:
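Compounds were tested at 15 concentrations in three independent runs. Dye-loaded CHRM1-CHO cells were exposed 5 min at room temperature before stimulation by acetylcholine added at 50nM. Intracellular calcium was read kinetically on FDSS for 3 min.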

Assay [14] has the same target. The assay can be described thus: Cholinergic receptor muscarinic 1 (CHRM1) small molecule agonists, cell-based qHTS assay (AID 1963589). Further: nearly all actives have a fitted effect of over 35% in size. The procedure, abridged:
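Homogeneous fluorescence calcium flux, agonist mode. Human M1-expressing CHO cells; compound dosed at 15 concentrations, three independent runs; signal sampled every 1 sec.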

The nature of assay [15]: cAMP Responsive Elements (CRE) small molecule agonists, cell-based qHTS assay (AID 1963590). The procedure, abridged: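 HEK 293T cells stably bearing CRE-bla were plated at 2,000 cells per well and rested 18 h. Compounds, positive controls or DMSO were added for 3 h at 37 C. LiveBLAzer B/G substrate was then loaded for 2 h at room temperature.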
The nature of assay [16]: cAMP Responsive Elements (CRE) small molecule antagonists, cell-based qHTS assay (AID 1963591; active means well fitted inhibition curve with a large enough effect in the signal ratio in the repeat runs, not every such curve was filed as active; the % refers to the signal ratio; further: potency means the concentration at half of the fitted maximal effect). In outline:
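First, CRE-bla HEK293T cells settled 18 h at 37 C. Next, compound and 0.25 uM final NKH477 were applied for 3 h. Last, LiveBLAzer B/G substrate was loaded for 2 h at room temperature.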

For assay [17], the target named is Beta-2 adrenergic receptor (Homo sapiens) (UniProt P07550). Kind of assay: Adrenergic beta2 receptor (ADRB2) small molecule antagonists, cell-based qHTS assay (AID 1963592). Further: nearly all actives have a fitted effect of over 50% in size. Further: potency means the concentration at half of the fitted maximal effect. The procedure, abridged:
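Assay format: CHO-ADRB2 cells, 18-20hr seeding at 37C/5% CO2, then compound plus 1nM isoproterenol agonist mix for 0.5hr RT. Homogeneous time-resolved fluorescence cAMP detection after 1hr, expressed as 665/615 nm ratio.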

Assay [18] has as its target D(2) dopamine receptor (Homo sapiens) (UniProt P14416). Kind of assay: Dopamine D2 receptor (DRD2) small molecule antagonists, cell-based qHTS assay (AID 1963595; active means well fitted inhibition curve with a large enough effect in the signal ratio in the repeat runs, with a control signal flat; the % refers to the signal ratio; further: potency means the concentration at half of the fitted maximal effect). The procedure, abridged: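 Antagonism was scored as restored cAMP in HEK293-DRD2 cells. These cells were stimulated with 200 nM NKH477 and 12 nM quinpirole for 30 min at room temperature, in the presence of 0.1 mM Ro20-1724.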

Assay [19] shares this target. Kind of assay: Dopamine D2 receptor (DRD2) small molecule agonists, cell-based qHTS assay (AID 1963594). Further: nearly all actives have a fitted effect of over 35% in size. The procedure, abridged:
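HEK293 cells stably expressing human DRD2, pre-treated with PDE inhibitor Ro20-1724 (0.1 mM final) and compound 10 min at room temperature, then stimulated with NKH477 (200nM […]) for 30 min. cAMP read by HTRF (665/620 nm).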

Assay [20] concerns the target Beta-2 adrenergic receptor (Homo sapiens) (UniProt P07550). Kind of assay: Adrenergic beta2 receptor (ADRB2) small molecule agonists, cell-based qHTS assay (AID 1963593).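 Further: CHO cells stably overexpressing human ADRB2.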 In outline:
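CHO cells stably over-expressing ADRB2 were plated overnight at 37C, then dosed with compounds plus a stimulation mix containing 100uM IBMX and 25uM Ro-20-1724 for 0.5hr at room temperature. cAMP was measured by HTRF competition, 1hr.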

5-hydroxytryptamine receptor 2A (Homo sapiens), sequence (P28223 whole entry, looked up): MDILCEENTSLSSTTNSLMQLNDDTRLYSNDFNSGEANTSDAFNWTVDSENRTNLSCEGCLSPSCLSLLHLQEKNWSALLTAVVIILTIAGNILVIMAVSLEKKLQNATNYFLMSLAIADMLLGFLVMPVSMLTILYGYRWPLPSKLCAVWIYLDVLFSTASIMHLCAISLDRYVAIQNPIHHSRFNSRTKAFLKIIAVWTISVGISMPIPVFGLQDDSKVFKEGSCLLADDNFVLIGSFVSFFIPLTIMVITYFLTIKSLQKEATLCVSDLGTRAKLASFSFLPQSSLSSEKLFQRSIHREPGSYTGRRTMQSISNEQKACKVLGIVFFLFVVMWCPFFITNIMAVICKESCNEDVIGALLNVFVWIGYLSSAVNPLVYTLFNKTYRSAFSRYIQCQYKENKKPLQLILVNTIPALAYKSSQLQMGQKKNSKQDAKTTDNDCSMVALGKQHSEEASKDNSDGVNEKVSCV
Gonadotropin-releasing hormone receptor (Homo sapiens), sequence (P30968 whole entry, looked up): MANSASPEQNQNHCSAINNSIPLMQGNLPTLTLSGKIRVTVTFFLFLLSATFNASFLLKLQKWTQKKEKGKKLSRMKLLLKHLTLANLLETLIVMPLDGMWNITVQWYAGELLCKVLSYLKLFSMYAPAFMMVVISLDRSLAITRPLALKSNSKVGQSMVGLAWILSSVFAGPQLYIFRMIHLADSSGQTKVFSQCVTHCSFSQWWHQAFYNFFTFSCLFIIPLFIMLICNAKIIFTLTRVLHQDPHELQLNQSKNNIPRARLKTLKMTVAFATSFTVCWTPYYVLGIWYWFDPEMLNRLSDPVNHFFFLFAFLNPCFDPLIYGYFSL
Muscarinic acetylcholine receptor M1 (Homo sapiens), sequence (P11229 whole entry, looked up): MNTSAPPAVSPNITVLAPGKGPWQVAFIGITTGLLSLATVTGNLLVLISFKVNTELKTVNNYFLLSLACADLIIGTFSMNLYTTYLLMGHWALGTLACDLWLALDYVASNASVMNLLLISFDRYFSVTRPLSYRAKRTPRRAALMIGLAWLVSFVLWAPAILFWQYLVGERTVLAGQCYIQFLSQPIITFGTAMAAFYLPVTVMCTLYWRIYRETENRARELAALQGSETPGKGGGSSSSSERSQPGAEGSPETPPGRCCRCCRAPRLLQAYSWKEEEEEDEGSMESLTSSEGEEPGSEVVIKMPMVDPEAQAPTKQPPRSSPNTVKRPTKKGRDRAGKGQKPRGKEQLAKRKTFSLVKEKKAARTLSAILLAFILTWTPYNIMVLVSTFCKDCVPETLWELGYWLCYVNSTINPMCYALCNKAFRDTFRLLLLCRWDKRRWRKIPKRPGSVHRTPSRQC
D(2) dopamine receptor (Homo sapiens), sequence (P14416 whole entry, looked up): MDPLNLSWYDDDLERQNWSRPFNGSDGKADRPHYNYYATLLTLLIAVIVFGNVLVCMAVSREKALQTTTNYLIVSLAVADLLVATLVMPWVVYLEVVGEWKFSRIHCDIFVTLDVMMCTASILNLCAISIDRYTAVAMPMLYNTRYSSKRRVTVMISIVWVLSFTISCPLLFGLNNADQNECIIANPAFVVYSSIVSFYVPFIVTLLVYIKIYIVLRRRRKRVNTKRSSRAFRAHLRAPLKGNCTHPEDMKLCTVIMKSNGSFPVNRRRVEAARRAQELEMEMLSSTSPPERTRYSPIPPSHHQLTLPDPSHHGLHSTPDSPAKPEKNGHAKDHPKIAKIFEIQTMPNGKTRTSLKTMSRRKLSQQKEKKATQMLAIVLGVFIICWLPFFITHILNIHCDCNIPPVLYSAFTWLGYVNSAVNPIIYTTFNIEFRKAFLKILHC
Beta-2 adrenergic receptor (Homo sapiens), sequence (P07550 whole entry, looked up): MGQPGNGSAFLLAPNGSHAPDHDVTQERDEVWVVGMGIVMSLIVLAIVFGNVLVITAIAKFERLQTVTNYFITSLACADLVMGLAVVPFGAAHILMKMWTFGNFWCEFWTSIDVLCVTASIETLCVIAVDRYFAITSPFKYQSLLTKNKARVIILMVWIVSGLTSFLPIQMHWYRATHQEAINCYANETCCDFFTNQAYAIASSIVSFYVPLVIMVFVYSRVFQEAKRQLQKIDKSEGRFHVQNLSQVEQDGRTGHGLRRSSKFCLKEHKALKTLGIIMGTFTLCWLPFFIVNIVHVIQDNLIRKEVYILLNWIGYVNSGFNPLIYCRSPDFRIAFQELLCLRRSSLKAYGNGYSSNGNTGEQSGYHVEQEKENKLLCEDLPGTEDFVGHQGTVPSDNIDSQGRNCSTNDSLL
KiSS-1 receptor (Homo sapiens), sequence (Q969F8 whole entry, looked up): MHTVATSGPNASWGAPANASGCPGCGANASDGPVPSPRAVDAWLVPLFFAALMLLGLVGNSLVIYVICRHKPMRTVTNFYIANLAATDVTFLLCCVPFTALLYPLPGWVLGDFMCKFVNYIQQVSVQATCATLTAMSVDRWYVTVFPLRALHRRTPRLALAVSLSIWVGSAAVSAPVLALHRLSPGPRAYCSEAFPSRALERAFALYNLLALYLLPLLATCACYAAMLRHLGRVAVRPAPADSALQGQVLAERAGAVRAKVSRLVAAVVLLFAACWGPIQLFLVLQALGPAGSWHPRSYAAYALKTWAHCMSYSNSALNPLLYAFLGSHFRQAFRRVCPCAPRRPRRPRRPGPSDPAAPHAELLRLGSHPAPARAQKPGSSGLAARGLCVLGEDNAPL

For the compound `CCCCOC(=O)/C=C\C(=O)OCCCC`, the Potency entry in [1], in assay [2], in assay [5], in [6], in assay [7] and in assay [8] was “inactive” throughout. Moreover, the Potency entry in assay [9], in assay [10], in assay [11], in [12], in assay [13] and in assay [14] was “inactive” in each case. For the same compound, the Potency entry in assay [15], in assay [16], in assay [17] and in assay [18] was “inactive” each time. Also, the outcome in [3] and in assay [4] was inactive.
`CC1(C)S[C@@H]2[C@H](NC(=O)C(C(=O)O)c3ccccc3)C(=O)N2[C@H]1C(=O)O` (stereo partly drawn): the Potency entry in assay [1], in [2], in assay [5], in assay [6], in assay [8] and in assay [9] was “inactive” each time. In addition, the Potency result in assay [10], in assay [11], in [12], in [13], in [14] and in assay [15] was “inactive” throughout. In addition, the Potency result in assay [16], in assay [19] and in assay [18] was “inactive” each time. Moreover, the outcome in assay [3] and in assay [4] was inactive. Further, in assay [7], the Potency was 0.177 µM (active).
Consider `OC1(c2ccc(Cl)c(C(F)(F)F)c2)CCN(CCCC(c2ccc(F)cc2)c2ccc(F)cc2)CC1`, for which the Potency is 6.68 µM (active) in assay [1], 11.2 µM (active) in [9], 26.6 µM (active) in assay [17] and 0.119 µM (active) in assay [18]. In addition, the outcome in [3] and in assay [4] was inactive. For the same compound, the Potency result in assay [6], in assay [7], in assay [8], in assay [12], in assay [14] and in [19] was “inactive” each time.
Consider `CCCCCCCCCCn1cc[n+](CCCCCCCCCC)c1C`, for which the Potency in [1] is 21.7 µM (active); in [8], 32.4 µM (active); in assay [9], 36.4 µM (active); in [12] it was 55 µM (active); in assay [13], 2.98 µM (active); in assay [16] it was 21.7 µM (active). The Potency in assay [17] was 27.3 µM (active). Moreover, the outcome in assay [4] was inactive. In addition, the Potency entry in assay [5], in assay [6], in assay [14] and in [19] was “inactive” in each case.
Consider `CC(C)(C)c1nnc(NS(=O)(=O)c2ccccc2)s1`, for which the Potency entry in assay [1], in assay [6], in [7], in assay [8], in assay [10] and in [12] was “inactive” throughout. Also, the Potency entry in [13], in assay [14], in assay [15], in assay [16], in assay [17] and in assay [18] was “inactive” in each case. Also, the result in assay [3] and in assay [4] was inactive.
As to `CN1CCOC(c2ccccc2)c2ccccc2C1` (stereo not drawn), the Potency entry in assay [1], in assay [5], in assay [6], in [7], in assay [8] and in assay [10] was “inactive” in each case. Besides, the Potency entry in assay [11], in assay [12], in assay [13], in [14], in assay [15] and in assay [16] was “inactive” throughout. In addition, the Potency entry in assay [17], in assay [20], in assay [19] and in assay [18] was “inactive” each time. Also, the outcome in [4] was inactive.
As for `Cc1cc(=O)oc2cc(O[C@@H]3SC[C@@H](O)[C@H](O)[C@H]3O)ccc12`, the Potency entry in assay [1], in assay [5], in [6], in assay [7], in assay [8] and in [9] was “inactive” throughout. Besides, the Potency result in assay [11], in assay [12], in assay [13], in assay [14], in assay [15] and in [16] was “inactive” throughout. In addition, the Potency entry in [17], in [19] and in assay [18] was “inactive” each time. Besides, the outcome in assay [4] was inactive.
On to `CC(C)=CCCC(C)C=O` (stereo not drawn), for which the Potency result in assay [1], in [2], in assay [5], in assay [6], in [7] and in [8] was “inactive” in each case. The Potency result in assay [9], in [10], in assay [11], in assay [13], in assay [14] and in assay [15] was “inactive” throughout. The Potency result in [16], in [19] and in [18] was “inactive” in each case. In addition, the outcome in [3] and in assay [4] was inactive.
In the case of `CCCCCCCCCCCl`, the Potency result in [1], in assay [2], in [5], in [6], in assay [7] and in assay [8] was “inactive” throughout. The Potency result in [9], in assay [13], in [15], in assay [17], in [19] and in assay [18] was “inactive” each time. Besides, the outcome in [3] and in assay [4] was inactive.
